Experimental data from PubChem BioAssay AID1159580 (chemical genetic matrix, 2015).
Screen size: about 5,500 compounds; about 2,000 (36%) were called active. Another 18% or so got no clear call; they are omitted. No stated cut-off is given here; in the data, active means normalized growth mostly below about 0.91 (no sharp cut-off); inconclusive means no clear call, values can overlap the other calls; inactive means mostly above about 0.92. Some of the results follow.

Test: chemical genetic growth profiling, strain panel (AID 1159580);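 further: tested at 20 µM; growth read once vehicle control cultures reached saturation at 30 °C; 1 = growth at the plate median or of vehicle wells; lower values mean less growth of the strain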
Settings: S. cerevisiae deletion strains, growth OD
[1] = locus YAL013W, strain DEP1, hits give low values
[2] = locus YCL061C, strain MRC1, hits give low values
[3] = locus YGR078C, strain PAC10, hits give low values
[4] = locus YHR030C, strain SLT2, hits give low values
[5] = locus YJL095W, strain BCK1, hits give low values
[6] = locus YJL187C, strain SWE1, hits give low values
[7] = locus YMR307W, strain GAS1, hits give low values
[8] = locus YNL322C, strain KRE1, hits give low values
[9] = locus YPL055C, strain LGE1, hits give low values
[10] = locus YPL241C, strain CIN2, hits give low values
[11] = locus YBR229C, strain ROT2, hits give low values
[12] = locus YDL101C, strain DUN1, hits give low values
[13] = locus YEL061C, strain CIN8, hits give low values
[14] = locus YGR229C, strain SMI1, hits give low values
[15] = locus YJR043C, strain POL32, hits give low values
[16] = locus YKL190W, strain CNB1, hits give low values
[17] = locus YLR039C, strain RIC1, hits give low values
[18] = locus YLR262C, strain YPT6, hits give low values
[19] = locus YOL006C, strain TOP1, hits give low values

Measured: normalized growth

Nc1nnc(-c2cccc(Cl)c2Cl)c(N)n1
inactive: [1] 0.995 | locus YAL021C, strain ccr4, hits give low values 1.01 | locus YAL026C, strain drs2, hits give low values 1.02 | locus YAL030W, strain snc1, hits give low values 1.03 | locus YAL040C, strain CLN3, hits give low values 0.986 | locus YBL061C, strain skt5, hits give low values 1.02 | locus YBR009C, strain hhf1, hits give low values 1.03 | locus YBR023C, strain chs3, hits give low values 1.02 | locus YBR171W, strain sec66, hits give low values 1.04 | locus YBR231C, strain swc5, hits give low values 1.03 | locus YBR279W, strain paf1, hits give low values 1.02 | locus YCL011C, strain gbp2, hits give low values 1.02 | locus YCL016C, strain dcc1, hits give low values 1.01 | locus YCL061C, strain MRC1 (second series), hits give low values 1.01 | [2] 1.02 | locus YCL069W, strain vba3, hits give low values 1.02 | locus YCR088W, strain abp1, hits give low values 1.02 | locus YDL005C, strain med2, hits give low values 1.02 | locus YDL040C, strain nat1, hits give low values 1.02 | locus YDR001C, strain nth1, hits give low values 1.02 | locus YDR069C, strain doa4, hits give low values 1.04 | locus YDR137W, strain rgp1, hits give low values 1.02 | locus YDR159W, strain sac3, hits give low values 1.03 | locus YDR195W, strain ref2 1.03 | locus YDR297W, strain sur2, hits give low values 1.02 | locus YDR334W, strain swr1, hits give low values 1.02 | locus YDR335W, strain msn5, hits give low values 1.02 | locus YDR363W, strain ESC2, hits give low values 0.985 | locus YDR392W, strain spt3, hits give low values 0.987 | locus YEL003W, strain gim4, hits give low values 1.02 | locus YEL037C, strain rad23, hits give low values 1.01 | locus YEL061C, strain CIN8 (second series), hits give low values 1.02 | locus YER002W, strain NOP16, hits give low values 0.976 | locus YER015W, strain faa2, hits give low values 1.03 | locus YER016W, strain bim1, hits give low values 1.02 | locus YER111C, strain swi4, hits give low values 1.03 | locus YER155C, strain BEM2 (second series), hits give low values 1.04 | locus YFR010W, strain ubp6, hits give low values 1.01 | locus YGL167C, strain pmr1, hits give low values 1.02 | locus YGL173C, strain kem1, hits give low values 1.03 | locus YGL227W, strain vid30, hits give low values 1.03 | locus YGL240W, strain doc1, hits give low values 1.03 | locus YGL253W, strain hxk2, hits give low values 1.02 | [3] 1.01 | locus YHR013C, strain ard1, hits give low values 1.05 | locus YHR027C, strain rpn1, hits give low values 1.02 | [4] 1 | locus YHR079C, strain IRE1, hits give low values 0.995 | locus YHR142W, strain chs7, hits give low values 1.02 | locus YJL092W, strain hpr5, hits give low values 1.01 | locus YJL095W, strain BCK1 (second series), hits give low values 1.02 | [5] 0.997 | locus YJL115W, strain asf1, hits give low values 1.03 | locus YJL129C, strain trk1, hits give low values 1.04 | locus YJL154C, strain vps35, hits give low values 1.02 | locus YJL164C, strain tpk1, hits give low values 1.02 | locus YJL166W, strain qcr8, hits give low values 1.03 | [6] 1.02 | locus YJR066W, strain TOR1, hits give low values 0.949 | locus YKL160W, strain elf1, hits give low values 1.03 | locus YKR026C, strain gcn3, hits give low values 1 | locus YKR091W, strain srl3, hits give low values 1.02 | locus YLL001W, strain dnm1, hits give low values 0.997 | locus YLL026W, hits give low values 1.02 | locus YLL041C, strain sdh2, hits give low values 1.02 | locus YLR027C, strain aat2, hits give low values 1.03 | locus YLR113W, strain HOG1, hits give low values 0.966 | locus YLR221C, strain rsa3, hits give low values 1.02 | locus YLR258W, strain gsy2, hits give low values 1.02 | locus YLR262C, strain YPT6 (second series), hits give low values 1.02 | locus YLR320W, strain mms22, hits give low values 1.03 | locus YLR342W, strain FKS1, hits give low values 1.02 | locus YLR357W, strain rsc2, hits give low values 1.07 | locus YLR370C, strain arc18, hits give low values 1.02 | locus YLR384C, strain iki3, hits give low values 1.02 | locus YML120C, strain ndi1, hits give low values 0.994 | locus YMR058W, strain fet3, hits give low values 1.02 | locus YMR125W, strain sto1, hits give low values 1.05 | locus YMR129W, hits give low values 1.02 | locus YMR205C, strain PFK2, hits give low values 1.03 | locus YMR231W, strain pep5, hits give low values 1.01 | [7] 1.01 | locus YNL071W, strain lat1, hits give low values 1.01 | locus YNL175C, strain NOP13, hits give low values 0.986 | locus YNL183C, strain NPR1, hits give low values 0.949 | locus YNL197C, strain WHI3, hits give low values 0.991 | locus YNL209W, strain ssb2, hits give low values 1.02 | locus YNL224C, strain SQS1, hits give low values 0.981 | locus YNL248C, strain rpa49, hits give low values 1.02 | locus YNL322C, strain KRE1 (second series), hits give low values 1.02 | [8] 1.01 | locus YNR049C, strain mso1, hits give low values 1.03 | locus YOR001W, strain rrp6, hits give low values 1.02 | locus YOR070C, strain gyp1, hits give low values 1.02 | locus YOR080W, strain dia2, hits give low values 1.03 | locus YOR083W, strain WHI5 (second series), hits give low values 0.992 | locus YOR083W, strain WHI5, hits give low values 1.01 | locus YOR106W, strain vam3, hits give low values 1.03 | locus YOR231W, strain MKK1, hits give low values 1.01 | locus YOR265W, strain rbl2, hits give low values 1.02 | locus YOR270C, strain vph1, hits give low values 1.08 | locus YOR290C, strain snf2, hits give low values 1.04 | locus YPL051W, strain arl3, hits give low values 1.02 | [9] 0.994 | locus YPL078C, strain atp4, hits give low values 1.01 | locus YPL106C, strain sse1, hits give low values 1.02 | locus YPL240C, strain hsp82, hits give low values 1.02 | [10] 1 | locus YPL256C, strain CLN2, hits give low values 0.989

CSC(=NCc1cccnc1)NC#N
inactive: [1] 0.991 | [11] 1 | [2] 1 | [12] 1 | locus YDR150W, strain NUM1, hits give low values 0.997 | [13] 0.993 | [3] 1 | [14] 1 | [4] 1.01 | locus YHR087W, strain rtc3, hits give low values 1 | [6] 0.994 | [15] 0.986 | locus YJR075W, strain HOC1, hits give low values 0.998 | [16] 0.998 | [17] 1 | locus YLR058C, strain SHM2 (second series), hits give low values 0.992 | locus YLR085C, strain ARP6, hits give low values 1.02 | [18] 1.01 | locus YML094W, strain GIM5, hits give low values 1.06 | locus YMR219W, strain ESC1, hits give low values 1 | locus YMR263W, strain SAP30, hits give low values 0.992 | locus YNL153C, strain GIM3, hits give low values 1.01 | locus YNL298W, strain CLA4 (second series), hits give low values 1.01 | [8] 0.998 | locus YNR030W, strain Alg12, hits give low values 1 | [19] 1.03 | [9] 0.994 | [10] 0.987 | locus YPR135W, strain CTF4, hits give low values 1.01

COC(=O)C[C@H]1C(C)(C)C(=O)[C@@H]2CC3=C4CC(OC)O[C@@H](c5ccoc5)[C@]4(C)CCC3[C@@]1(C)C2=O (stereo partly specified)
inactive: locus YBR021W, strain FUR4, hits give low values 1.01 | [11] 0.994 | locus YCL029C, strain bik1, hits give low values 0.987 | locus YDL035C, strain GPR1, hits give low values 1.02 | locus YDL074C, strain BRE1, hits give low values 1.01 | [12] 1.01 | locus YDL134C, strain PPH21, hits give low values 1 | locus YDL185W, strain tfp1, hits give low values 1 | locus YDL192W, strain arf1, hits give low values 1 | locus YDR101C, strain arx1, hits give low values 0.995 | locus YDR162C, strain NBP2, hits give low values 1 | locus YDR318W, strain mcm21, hits give low values 0.998 | locus YDR388W, hits give low values 0.991 | locus YDR502C, strain sam2, hits give low values 0.989 | [13] 0.999 | locus YER110C, hits give low values 0.994 | locus YER155C, strain BEM2, hits give low values 1.01 | locus YER167W, strain BCK2, hits give low values 1.01 | locus YGL078C, strain dbp3, hits give low values 1.01 | locus YGL086W, strain mad1, hits give low values 0.995 | locus YGL248W, strain PDE1, hits give low values 1.01 | [3] 1.01 | locus YGR135W, strain pre9, hits give low values 0.99 | [14] 1.03 | locus YGR252W, strain gcn5, hits give low values 1.01 | [4] 1 | locus YHR079C, strain IRE1 (second series), hits give low values 0.996 | locus YHR094C, strain hxt1, hits give low values 0.993 | locus YHR129C, strain ARP1, hits give low values 1.01 | locus YHR200W, strain rpn10, hits give low values 0.997 | locus YIL066C, strain RNR3, hits give low values 1.01 | locus YIL073C, strain SPO22, hits give low values 0.995 | locus YIL125W, strain kgd1, hits give low values 0.998 | locus YIR030C, strain dcg1, hits give low values 1 | [5] 1.01 | locus YJL134W, strain LCB3, hits give low values 1.01 | locus YJL168C, strain set2, hits give low values 0.996 | locus YJL187C, strain SWE1 (second series), hits give low values 1.01 | [15] 1.02 | locus YKL009W, strain mrt4, hits give low values 0.984 | locus YKL068W, hits give low values 1 | locus YKL085W, strain MDH1 (second series), hits give low values 1 | locus YKL085W, strain MDH1, hits give low values 1 | [16] 1.01 | locus YKR001C, strain vps1, hits give low values 1 | [17] 0.969 | locus YLR058C, strain SHM2, hits give low values 1 | locus YLR102C, strain apc9, hits give low values 1 | [18] 0.982 | locus YLR268W, strain sec22, hits give low values 1.01 | locus YLR330W, strain CHS5, hits give low values 1 | locus YLR342W, strain FKS1 (second series), hits give low values 0.991 | locus YLR371W, strain rom2, hits give low values 1 | locus YLR418C, strain cdc73, hits give low values 0.992 | locus YML016C, strain PPZ1, hits give low values 1 | locus YML032C, strain rad52, hits give low values 0.997 | locus YML124C, strain tub3, hits give low values 1 | locus YMR078C, strain ctf18, hits give low values 0.99 | locus YMR223W, strain ubp8, hits give low values 1.01 | [7] 1.03 | locus YNL067W, strain RPL9B, hits give low values 1.01 | locus YNL233W, strain BNI4, hits give low values 1.04 | locus YNL250W, strain rad50, hits give low values 0.986 | locus YNL271C, strain bni1, hits give low values 1 | locus YNL298W, strain CLA4, hits give low values 0.984 | locus YNL307C, strain MCK1, hits give low values 0.985 | locus YNR052C, strain pop2, hits give low values 1.01 | [19] 1.06 | locus YOL012C, strain htz1 1.32 | locus YOL147C, strain pex11, hits give low values 0.995 | locus YOR061W, strain CKA2, hits give low values 0.999 | locus YOR069W, strain VPS5, hits give low values 1.01 | locus YOR136W, strain idh2, hits give low values 0.999 | locus YOR144C, strain elg1, hits give low values 0.988 | locus YOR184W, strain ser1, hits give low values 1.01 | locus YOR316C, strain cot1, hits give low values 1 | [9] 1.03 | [10] 1 | locus YPR119W, strain clb2, hits give low values 1.01 | locus YPR141C, strain kar3, hits give low values 0.999 | locus YPR163C, strain tif3, hits give low values 0.996 | locus YPR167C, strain met16, hits give low values 1 | strain wtn01, hits give low values 1.01
